For 40 compounds, growth results are on record in PubChem BioAssay (NCI).

Compounds without any hit were thinned out: in the full panel of roughly 83,000, 20% have a hit.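 Note: values are percent growth. 100 is the growth of untreated cells, values between 100 and 0 indicate rising inhibition; between -100 and 0 indicates cell death.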 A number with no mark means an inactive call. The source made the active and inactive calls. The calls were made as follows: active = growth percent below 10; inactive = the rest.

For this experiment, the system named is HL-60(TB) leukemia. Put plainly: NCI-60 one-dose screen, 48 h (100 = growth as untreated, 0 = no growth, -100 = all killed). To be noted: 10 µM unless noted.
With `COc1cc(C2CC(C3C(=O)N(C)C(=O)N(C)C3=O)=NN2C=O)cc(OC)c1OC` (stereo not given), the growth is 104%.
Consider `CC1OC(n2c3ccccc3c3c4c(c5c6ccccc6[nH]c5c32)C(=O)N(CCN2CCCC2)C4=O)CC(O)C1O` (stereo not given), for which the growth is 44.2%.
For `Cn1cc(-c2csc(-c3c[nH]c4ncccc34)n2)c2cc(F)cnc21` the value was 79.8%.
As for `COc1cc2c(Oc3ccc(NC(=O)C4(C(=O)Nc5ccc(F)cc5)CC4)cc3F)ccnc2cc1OCCCN1CCOCC1`, the growth is -21.4% (active).
For the compound `CN1CCN(c2cnc(C(=O)Nc3cc(F)cc4cccnc34)cn2)CC1`, the growth was 6.72% (active).
Take `C/C(=C(/c1ccc(Cl)cc1)c1ccc(OCCCN(C)C)cc1)c1ccc(Cl)cc1`: the growth is 72.9%.
For `COc1ccc(C2=Nc3c(N)ncnc3NC(c3cccc(Nc4ccnc5cc(C(F)(F)F)ccc45)c3)C2)cc1` (stereo not given) the value was 42.7%.
For `COc1ccccc1CNCCCN1C(=O)c2ccc3c4c(ccc(c24)C1=O)C(=O)N(CCCOCCCCOCCCN)C3=O`, the growth was -50.2% (active).
The value for `Nc1nc(-c2ccccc2Cl)cc(-c2ccc(Cl)cc2Cl)n1` was 51.4%; that for `C[N+]1=C(/C=C/c2ccc(O)c3ncccc23)C(C)(C)c2ccccc21` was 32.5%.
`COc1ccc(/C=C2\CCCC3=C2NC(N)=NC3c2ccc(OC)cc2)cc1` (stereo not given): the growth is 67.8%.
The value for `S=c1c2ncccc2c(-c2ccccn2)nn1Cc1ccccn1` was 71.6%; that for `CCCCN(CCCC)C(=O)[C@H](CC)[C@@H]1CC[C@@H](C)[C@@H]([C@H](C)[C@@H](O)[C@@H](C)C(=O)[C@H](CC)C2O[C@]3(C=C[C@@H](O)[C@]4(CC[C@@](C)([C@H]5CC[C@](O)(CC)[C@H](C)O5)O4)O3)[C@H](C)C[C@@H]2C)O1` (stereo not given in full) was -40.8% (active).
In the case of `COc1cc(-c2nn(-c3ccccc3)cc2-c2ccnc(NCCNS(=O)(=O)c3ccc(Cl)cc3)n2)ccc1Cl`, the growth was -35.9% (active).
For the compound `C/C(=N\NC(=S)N1CCCCC1)c1ccccn1`, the growth is -21.6% (active).
In the case of `COC(=O)[C@H]1Cc2c([nH]c3ccccc23)[C@H](c2ccc3c(c2)OCO3)N1`, the growth is 98.6%.
Regarding `O=C1Nc2ccccc2/C1=C/C(=O)c1ccc(N2CCOCC2)cc1`, the growth is 49.8%.
For `CCCCC/C(=C\c1ccccc1)C1OC(C)C(C)O1` (stereo not given) the value was 115%.
As for `Nc1cc(Cl)cc2cccnc12`, the growth was 72.3%.
As for `CCCCCCCCCCCCOC(=O)/C=C\C(=O)NC(N)=O`, the growth was 52.3%.
Consider `Nc1c2c(nc3ccc(Cl)cc13)CC(c1ccc(O)cc1)CC2=O` (stereo not given), for which the growth was 18.9%.
Regarding `C[C@H]1[C@H](C)CC[C@]2(C(=O)N3CCN(C)CC3)CC[C@]3(C)C(=CC[C@@H]4[C@@]5(C)C/C(=C/c6cccnc6)C(=O)C(C)(C)[C@@H]5CC[C@]43C)[C@H]12`, the growth is -54.4% (active).
`CS(=O)(=O)c1nnc(-c2ccccc2)s1`: the growth is 64.8%.
For `COC(=O)[C@H](Cc1cn(C)cn1)NC(=O)[C@H](Cc1c[nH]c2ccccc12)NC(=O)Nc1cc(C(F)(F)F)cc(C(F)(F)F)c1` the value was -54.5% [100 µM] (active).
With `COc1ccc(Nc2cc(C)nc(N3CCN(c4ccnc5cc(Cl)ccc45)CC3)n2)cc1`, the growth is 2.43% (active).
The value for `COc1cc(/C=N/NC(=O)c2cnn3c2NC(c2ccccc2)C3)ccc1Oc1ccccc1` (stereo not given) was 14.3%; that for `CCN1C(=O)N(CC)C2C1NN=c1s/c(=C\c3ccccn3)c(=O)n12` (stereo not given) was -22.5% (active); that for `c1ccc(-c2nc3nonc3nc2-c2ccccc2)cc1` was 85.3%.
For `Nc1nc2c(c3cnccc13)C(c1cccc(Cl)c1)Cc1cnccc1-2` (stereo not given) the value was 4.89% (active).
In the case of `CCC[CH2][Sn]1([CH2]CCC)[O]C2C(CO)OC(n3ccc(N)nc3=O)C2[O]1` (stereo not given), the growth is -36.6% (active).
For the compound `O=C(Nc1c(Cl)cccc1Cl)Oc1cccc2cccnc12`, the growth is -5.41% [100 µM] (active).
For `Nc1ccc2c(c1)C(=O)C(=O)c1c-2nc2ccccn12` the value was -47.3% (active); for `COc1c(Cl)c2c(c(OC)c1OC)-c1ccc(SC)c(=O)cc1[C@@H](NC(=O)OCC(F)(F)F)CC2`, -35.4% (active); for `COc1ccc(OC)c(/C=C/c2nnc(Nc3ccc(Cl)cc3)o2)c1`, 80.6%.
With `O=C(NNc1ccc(-c2ccccc2)nn1)c1ccc(F)cc1`, the growth is 96.7%.
For `Cc1ccc(-c2onc3c(=O)[nH]nc(-c4ccccc4)c23)cc1` the value was -8.12% (active); for `c1ccc2c(-c3nccs3)c[nH]c2c1`, 85.1%; for `COc1cc(C=C2C(=O)NC(=S)NC2=O)cc(CN2CCCC2)c1O`, 108%.
For `CCOC(=O)CCCn1c(-c2ccccc2)cc(-c2ccccc2)c(C#N)c1=O` the value was 77.9%; for `O=c1[nH]cc(/C=N\Nc2ccccc2)c(=O)[nH]1`, 0.751% (active).
